In the supplement of paper PMC12645437, “Orthogonal IMiD-Degron Pairs Induce Selective Protein Degradation in Cells” (ACS Chemical Biology, 2025):
The full ranking holds about 8,300 sequences; the median of “log2 fold change of degron read counts, EGFP-low vs EGFP+ sorted cells (limma voom), compound-induced degradation” is about -1.1, and the highest 2% start at about 3.2. The sample holds the highest values, similar sequences and a random draw of the others, so the mix is not that of the screen.

T1: CRBN, Q96SW2
T1 chain: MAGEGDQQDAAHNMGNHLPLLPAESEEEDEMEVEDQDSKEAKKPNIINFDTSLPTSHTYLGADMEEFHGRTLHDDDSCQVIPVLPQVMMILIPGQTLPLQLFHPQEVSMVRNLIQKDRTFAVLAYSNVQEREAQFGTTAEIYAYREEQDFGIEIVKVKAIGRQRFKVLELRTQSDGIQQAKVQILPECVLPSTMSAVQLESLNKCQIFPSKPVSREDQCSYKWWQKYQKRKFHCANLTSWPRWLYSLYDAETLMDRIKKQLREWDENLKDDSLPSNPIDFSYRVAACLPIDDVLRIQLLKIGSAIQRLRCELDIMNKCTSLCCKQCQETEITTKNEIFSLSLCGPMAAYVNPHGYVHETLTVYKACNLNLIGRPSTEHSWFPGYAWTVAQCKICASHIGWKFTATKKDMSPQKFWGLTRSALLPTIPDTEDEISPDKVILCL


Target: T1, CRBN, Q96SW2
Test: log2 fold change of degron read counts, EGFP-low vs EGFP+ sorted cells (limma voom), compound-induced degradation; higher = more compound-induced degradation of the degron-EGFP fusion; degrons are variants of IKZF1/3 zinc finger 2; compound dose not given here
Details: Jurkat, 18 h
[1] = compound: compound 19 (5-tert-butyl-thalidomide)
[2] = compound: compound 22 (5-morpholino-thalidomide)
[3] = compound: compound 33 (diphenyl IMiD analogue)
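Further: pooled lentiviral library of zinc finger degron-EGFP fusions in mCherry-positive Jurkat cells, FACS-sorted after compound exposure, with degron abundance counted by next-generation sequencing.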

| Sequence | log2 fold change of degron read counts [1] | log2 fold change of degron read counts [2] | log2 fold change of degron read counts [3] | log2 fold change of degron read counts (compound: thalidomide) |
| --- | --- | --- | --- | --- |
| FCCPVCGAQFTQKGNLLRHIKL [46F_47C_49P_50V_52G_53A_54Q_55F_67L_, Q9UKT9] | 2.69 | 2.25 | 2.84 | 2.3 |
| FWCPQCGAQFTQKGNLLRHIKL [46F_47W_49P_50Q_52G_53A_54Q_55F_67L_, Q9UKT9] | 0.804 | 3.54 | 1.31 | 0.158 |
| FFCPVCGAQFTQKGNLLRHIKL [46F_47F_49P_50V_52G_53A_54Q_55F_67L_, Q9UKT9] | 3.11 | 3.47 | 2.43 | 1.92 |
| FRCPVCGAQFTQKGNLLRHIKL [46F_47R_49P_50V_52G_53A_54Q_55F_67L_, Q9UKT9] | -0.139 | 0.391 | 0.974 | 1.28 |
| FWCPVCGAQFTQKGNLLRHIKL [46F_47W_49P_50V_52G_53A_54Q_55F_67L_, Q9UKT9] | 2.98 | 3.92 | 2.63 | 2.09 |
| FACPQCGAQFTQKGNLLRHIKL [46F_47A_49P_50Q_52G_53A_54Q_55F_67L_, Q9UKT9] | 0.495 | -1.5 | -0.396 | -1.08 |
| FSCPVCGAQFTQKGNLLRHIKL [46F_47S_49P_50V_52G_53A_54Q_55F_67L_, Q9UKT9] | 2.24 | 2.08 | 1.65 | 1.45 |
| FVCPVCGAQFTQKGNLLRHIKL [46F_47V_49P_50V_52G_53A_54Q_55F_67L_, Q9UKT9] | -0.526 | 2.62 | 2.83 | 2.98 |
| FLCPVCGAQFTQKGNLLRHIKL [46F_47L_49P_50V_52G_53A_54Q_55F_67L_, Q9UKT9] | 0.29 | -0.0233 | 1.82 | 1.61 |
| FVCPQCGAQFTQKGNLLRHIKL [46F_47V_49P_50Q_52G_53A_54Q_55F_67L_, Q9UKT9] | -1.74 | 0.725 | 1.72 | 1.08 |
| FYCPVCGAQFTQKGNLLRHIKL [46F_47Y_49P_50V_52G_53A_54Q_55F_67L_, Q9UKT9] | 2.88 | 3.65 | 2.38 | 1.69 |
| FMCPVCGAQFTQKGNLLRHIKL [46F_47M_49P_50V_52G_53A_54Q_55F_67L_, Q9UKT9] | -0.258 | 1.27 | 2.9 | 1.78 |
| FRCPQCGARFTQKGNLLRHIKL [46F_47R_49P_50Q_52G_53A_54R_55F_67L_, Q9UKT9] | -2.3 | -2.09 | -1.12 | -1.27 |
| FLCPQCGAKFTQKGNLLRHIKL [46F_47L_49P_50Q_52G_53A_54K_55F_67L_, Q9UKT9] | -2.44 | -2.82 | -1.39 | -0.831 |
| FKCEVCGAQFTQKGNLLRHIKL [46F_47K_49E_50V_52G_53A_54Q_55F_67L_, Q9UKT9] | -0.0625 | -2.24 | -2.07 | -0.411 |
| FFCEICGRAFTQKGNLLRHIKL [46F_47F_49E_50I_52G_53R_54A_55F_67L_, Q9UKT9] | 0.601 | -0.248 | 0.402 | -1.11 |
| FKCEICGHPFTQKGNLLRHIKL [46F_47K_49E_50I_52G_53H_54P_55F_67L_, Q9UKT9] | -2.59 | -2.5 | -2.61 | -0.946 |
| FKCPICGRFFTQKGNLLRHIKL [46F_47K_49P_50I_52G_53R_54F_55F_67L_, Q9UKT9] | -1.81 | -1.89 | -2.21 | -1.32 |
